# Results as given in PubChem BioAssay (Tox21).
# Records with an inconclusive call do not appear. Values without a mark were called inactive. Calls of active or inactive are those of the source. Calls come from the whole dose curve; as a rule, active = well fitted cell-killing curve with a large enough effect in the repeat runs; inconclusive = weak or mixed curves, or effect the other way; inactive = flat fitted curve, though single readings scatter.
# Assay: Nuclear factor erythroid 2-related factor 2/antioxidant responsive element (Nrf2/ARE) small molecule agonists: qHTS cell viability counter screen in human keratinocytes (AID 1919968); note: nearly all actives have a fitted effect of over 55% in size
# Conditions: KeratinoSens HaCaT ARE cells viability, CellTiter-Fluor, 24 h; series mostly up to 92.4 µM; activity change, negative = cytotoxicity: at the top concentration
# Summary of the method: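 After a 5 h attachment period, ARE-reporter keratinocytes were dosed with compounds in DMSO and then cultured 23 h at 37 C. Cell viability came from CellTiter-Fluor signal read after a further 1 h.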
# % is set by controls: 0 for no effect and ±100 for the full control effect; potency is the fitted concentration of half-maximal effect.
SMILES,"activity change, negative = cytotoxicity",Potency
c1cc2c3c(c1)ccc1cccc(c13)C2,-0.593%,–
CCOC(=O)N1CCC(Nc2ccc(Cl)cc2N)CC1,3.52% [at 42.5 µM],–
CCCCCC(=O)OCCc1ccccc1,4.04%,–
COc1cc(C(C)C)ccc1C,2.71% [at 19 µM],–
CCCCCCCCCCOCC(O)CN (centres undefined),–,37.6 µM (active)
CC(C)(Oc1ccc(Cl)cc1)C(=O)OCCCOC(=O)C(C)(C)Oc1ccc(Cl)cc1,-1.17% [at 42.5 µM],–
CCCCCCCC(=O)Oc1c(Br)cc(C#N)cc1Br,-10.5%,–
O=C(C(Cl)Cl)N1CCOC12CCCCC2,5.58%,–
COc1ccc(-c2coc3cc(O)ccc3c2=O)cc1,1.32%,–
COc1ccc2nc(SCc3ncc(C)c(OC)c3C)[nH]c2c1,3.1% [at 42.5 µM],–
O=S(=O)(O)c1ccc(Cl)cc1,-1.13%,–
CC(C)OC(=O)C(C)N(C(=O)c1ccccc1)c1ccc(F)c(Cl)c1 (centres undefined),-1.38%,–
CCOC(=O)c1c(N)sc2c1CCN(Cc1ccccc1)C2,2.96% [at 42.5 µM],–
CN(C)CCCCl,-1.24%,–
CCCCNc1c(C(=O)OCC)c(C)nc2c1cnn2CC,0.596% [at 42.5 µM],–
C=C(C)C(=O)OC1CC(C)CC(C)(C)C1 (centres undefined),2.03%,–
Nc1cc(C(=O)O)ccc1Cl,1.56%,–
O=C(NC1CCN(CCc2c[nH]c3ccccc23)CC1)c1ccccc1,-6.47% [at 42.5 µM],–
O=C(O)CCCc1c[nH]c2ccccc12,1.03%,–
NC(CO)C(=O)NNCc1ccc(O)c(O)c1O (centres undefined),-9.65% [at 42.5 µM],–
CCN(CC)c1cccc(C)c1,-5.18%,–
CCCC(C)c1ccccc1O (centres undefined),-0.128%,–
CCO[Si](C)(CCCOCC1CO1)OCC (centres undefined),-16.9%,–
O=C(O)c1cn(C2CC2)c2cc(Cl)c(F)cc2c1=O,1.01% [at 42.5 µM],–
